Assay results taken from PubChem BioAssay AID1159580 (chemical genetic matrix, 2015).
Hit rate of the full screen: of about 5,500 compounds, about 2,000 (36%) were called active. Not shown: some 18% with an inconclusive outcome. No stated cut-off is given here; in the data, active means normalized growth mostly below about 0.91 (no sharp cut-off); inconclusive means no clear call, values can overlap the other calls; inactive means mostly above about 0.92. The list shows a part of the results.

Assay: chemical genetic growth profiling, strain panel (AID 1159580);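 further: tested at 20 µM; growth read once vehicle control cultures reached saturation at 30 °C; 1 = growth at the plate median or of vehicle wells; lower values mean less growth of the strain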
Conditions: growth OD

Measured: normalized growth

CC12CCC3C(CC3(C)C)C(C)(CCC1=O)O2 (configuration not stated)
inactive: S. cerevisiae deletion strains, locus YJR043C, strain POL32, active compounds read low 1.01 | S. cerevisiae deletion strains, locus YJR066W, strain TOR1, active compounds read low 0.988 | S. cerevisiae deletion strains, locus YKL009W, strain mrt4, active compounds read low 1.03 | S. cerevisiae deletion strains, locus YKL068W, active compounds read low 1.01 | S. cerevisiae deletion strains, locus YKL085W, strain MDH1 (second series), active compounds read low 1.01 | S. cerevisiae deletion strains, locus YKL085W, strain MDH1, active compounds read low 1.01 | S. cerevisiae deletion strains, locus YKL160W, strain elf1, active compounds read low 1.03 | S. cerevisiae deletion strains, locus YKL190W, strain CNB1, active compounds read low 1.01 | S. cerevisiae deletion strains, locus YKR001C, strain vps1, active compounds read low 1.03 | S. cerevisiae deletion strains, locus YKR026C, strain gcn3, active compounds read low 0.994 | S. cerevisiae deletion strains, locus YKR091W, strain srl3, active compounds read low 0.992 | S. cerevisiae deletion strains, locus YLL001W, strain dnm1, active compounds read low 1.01 | S. cerevisiae deletion strains, locus YLL026W, active compounds read low 0.997 | S. cerevisiae deletion strains, locus YLL041C, strain sdh2, active compounds read low 0.992 | S. cerevisiae deletion strains, locus YLR027C, strain aat2, active compounds read low 1.01 | S. cerevisiae deletion strains, locus YLR039C, strain RIC1, active compounds read low 1.08 | S. cerevisiae deletion strains, locus YLR058C, strain SHM2, active compounds read low 1.02 | S. cerevisiae deletion strains, locus YLR102C, strain apc9, active compounds read low 1.01 | S. cerevisiae deletion strains, locus YLR113W, strain HOG1, active compounds read low 1.04 | S. cerevisiae deletion strains, locus YLR221C, strain rsa3, active compounds read low 1 | S. cerevisiae deletion strains, locus YLR258W, strain gsy2, active compounds read low 0.99 | S. cerevisiae deletion strains, locus YLR262C, strain YPT6 (second series), active compounds read low 0.992 | S. cerevisiae deletion strains, locus YLR268W, strain sec22, active compounds read low 1.03 | S. cerevisiae deletion strains, locus YLR320W, strain mms22, active compounds read low 0.992 | S. cerevisiae deletion strains, locus YLR330W, strain CHS5, active compounds read low 1.02 | S. cerevisiae deletion strains, locus YLR342W, strain FKS1, active compounds read low 0.992 | S. cerevisiae deletion strains, locus YLR357W, strain rsc2, active compounds read low 1.01 | S. cerevisiae deletion strains, locus YLR370C, strain arc18, active compounds read low 1.03 | S. cerevisiae deletion strains, locus YLR371W, strain rom2, active compounds read low 0.982 | S. cerevisiae deletion strains, locus YLR384C, strain iki3, active compounds read low 1 | S. cerevisiae deletion strains, locus YLR418C, strain cdc73, active compounds read low 1.07 | S. cerevisiae deletion strains, locus YML016C, strain PPZ1, active compounds read low 1.01 | S. cerevisiae deletion strains, locus YML032C, strain rad52, active compounds read low 1.02 | S. cerevisiae deletion strains, locus YML120C, strain ndi1, active compounds read low 1 | S. cerevisiae deletion strains, locus YML124C, strain tub3, active compounds read low 1.02 | S. cerevisiae deletion strains, locus YMR058W, strain fet3, active compounds read low 1.02 | S. cerevisiae deletion strains, locus YMR078C, strain ctf18, active compounds read low 1.01 | S. cerevisiae deletion strains, locus YMR125W, strain sto1, active compounds read low 1.02 | S. cerevisiae deletion strains, locus YMR129W, active compounds read low 0.987 | S. cerevisiae deletion strains, locus YMR205C, strain PFK2, active compounds read low 1.01 | S. cerevisiae deletion strains, locus YMR223W, strain ubp8, active compounds read low 1.03 | S. cerevisiae deletion strains, locus YMR231W, strain pep5, active compounds read low 1.01 | S. cerevisiae deletion strains, locus YMR307W, strain GAS1, active compounds read low 1.02 | S. cerevisiae deletion strains, locus YNL067W, strain RPL9B, active compounds read low 1.03 | S. cerevisiae deletion strains, locus YNL071W, strain lat1, active compounds read low 0.999 | S. cerevisiae deletion strains, locus YNL183C, strain NPR1, active compounds read low 0.999 | S. cerevisiae deletion strains, locus YNL209W, strain ssb2, active compounds read low 0.996 | S. cerevisiae deletion strains, locus YNL233W, strain BNI4, active compounds read low 1.04 | S. cerevisiae deletion strains, locus YNL248C, strain rpa49, active compounds read low 1.04 | S. cerevisiae deletion strains, locus YNL250W, strain rad50, active compounds read low 1.05 | S. cerevisiae deletion strains, locus YNL271C, strain bni1, active compounds read low 1.02 | S. cerevisiae deletion strains, locus YNL298W, strain CLA4, active compounds read low 1.02 | S. cerevisiae deletion strains, locus YNL307C, strain MCK1, active compounds read low 1.03 | S. cerevisiae deletion strains, locus YNL322C, strain KRE1 (second series), active compounds read low 0.985 | S. cerevisiae deletion strains, locus YNL322C, strain KRE1, active compounds read low 1.01 | S. cerevisiae deletion strains, locus YNR049C, strain mso1, active compounds read low 0.999 | S. cerevisiae deletion strains, locus YNR052C, strain pop2, active compounds read low 1.04 | S. cerevisiae deletion strains, locus YOL006C, strain TOP1, active compounds read low 1.08 | S. cerevisiae deletion strains, locus YOL012C, strain htz1 0.815 | S. cerevisiae deletion strains, locus YOL147C, strain pex11, active compounds read low 0.996 | S. cerevisiae deletion strains, locus YOR001W, strain rrp6, active compounds read low 0.95 | S. cerevisiae deletion strains, locus YOR061W, strain CKA2, active compounds read low 1.01 | S. cerevisiae deletion strains, locus YOR069W, strain VPS5, active compounds read low 1.02 | S. cerevisiae deletion strains, locus YOR070C, strain gyp1, active compounds read low 1.03 | S. cerevisiae deletion strains, locus YOR080W, strain dia2, active compounds read low 0.989 | S. cerevisiae deletion strains, locus YOR083W, strain WHI5, active compounds read low 1.03 | S. cerevisiae deletion strains, locus YOR106W, strain vam3, active compounds read low 0.998 | S. cerevisiae deletion strains, locus YOR136W, strain idh2, active compounds read low 1.01 | S. cerevisiae deletion strains, locus YOR144C, strain elg1, active compounds read low 1.02 | S. cerevisiae deletion strains, locus YOR184W, strain ser1, active compounds read low 0.997 | S. cerevisiae deletion strains, locus YOR231W, strain MKK1, active compounds read low 1.05 | S. cerevisiae deletion strains, locus YOR265W, strain rbl2, active compounds read low 1.02 | S. cerevisiae deletion strains, locus YOR270C, strain vph1, active compounds read low 1.1 | S. cerevisiae deletion strains, locus YOR290C, strain snf2, active compounds read low 0.975 | S. cerevisiae deletion strains, locus YOR316C, strain cot1, active compounds read low 1.02 | S. cerevisiae deletion strains, locus YPL051W, strain arl3, active compounds read low 1 | S. cerevisiae deletion strains, locus YPL055C, strain LGE1, active compounds read low 1.04 | S. cerevisiae deletion strains, locus YPL078C, strain atp4, active compounds read low 1.02 | S. cerevisiae deletion strains, locus YPL106C, strain sse1, active compounds read low 1.01 | S. cerevisiae deletion strains, locus YPL240C, strain hsp82, active compounds read low 0.994 | S. cerevisiae deletion strains, locus YPL256C, strain CLN2, active compounds read low 1.06 | S. cerevisiae deletion strains, locus YPR119W, strain clb2, active compounds read low 1.02 | S. cerevisiae deletion strains, locus YPR141C, strain kar3, active compounds read low 1.01 | S. cerevisiae deletion strains, locus YPR163C, strain tif3, active compounds read low 1.03 | S. cerevisiae deletion strains, locus YPR167C, strain met16, active compounds read low 1.02 | S. cerevisiae deletion strains, strain wtn01, active compounds read low 1.01 | S. cerevisiae strains, strain wild type, active compounds read low 1.03
